Changes are numbered by the printed parent chain.
Legend:
Test in all cases: PBM; 200 nM protein, PBS
Details in all cases: dsDNA, one strand shown
ALX3 [1] = target: ALX3 (Homo sapiens, UniProt O95076 139-225, N203Q)
ALX3 [2] = target: ALX3 (Homo sapiens, UniProt O95076 139-225)
ALX3 [3] = target: ALX3 (Homo sapiens, UniProt O95076 139-225, L168Q)
ALX3 [4] = target: ALX3 (Homo sapiens, UniProt O95076 139-225, L168V)
ALX3 [5] = target: ALX3 (Homo sapiens, UniProt O95076 139-225, N203S)
PRRX1 = PRRX1 (Homo sapiens, UniProt P54821 80-166)
CRX [6] = target: CRX (Homo sapiens, UniProt O43186 26-111)
CRX [7] = target: CRX (Homo sapiens, UniProt O43186 26-111, E42D)
CRX [8] = target: CRX (Homo sapiens, UniProt O43186 26-111, R41L)
ALX4 [9] = target: ALX4 (Homo sapiens, UniProt Q9H161 200-286)
PAX4 [10] = target: T1, PAX4 (Homo sapiens, UniProt O43316 9-242)
T1 sequence: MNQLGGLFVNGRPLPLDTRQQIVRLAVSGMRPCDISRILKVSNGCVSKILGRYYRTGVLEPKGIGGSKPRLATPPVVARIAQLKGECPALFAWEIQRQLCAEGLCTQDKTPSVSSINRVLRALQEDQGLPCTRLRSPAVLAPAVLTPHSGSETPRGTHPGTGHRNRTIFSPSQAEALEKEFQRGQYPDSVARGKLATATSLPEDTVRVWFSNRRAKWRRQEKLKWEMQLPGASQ

ALX4 [11] = target: ALX4 (Homo sapiens, UniProt Q9H161 200-286, Q225E)
ALX1 [12] = target: ALX1 (Homo sapiens, UniProt Q15699 118-204, L144V)
PAX4 [13] = target: T2, PAX4 (Homo sapiens, UniProt O43316 9-242, R200Q)
T2 sequence: T1 sequence with R192Q

ALX1 [14] = target: ALX1 (Homo sapiens, UniProt Q15699 118-204, L144R)
PAX4 [15] = target: T3, PAX4 (Homo sapiens, UniProt O43316 9-242, F177V)
T3 sequence: T1 sequence with F169V

PAX4 [16] = target: T4, PAX4 (Homo sapiens, UniProt O43316 9-242, F177Y)
T4 sequence: T1 sequence with F169Y

PAX4 [17] = target: T5, PAX4 (Homo sapiens, UniProt O43316 9-242, R227W)
T5 sequence: T1 sequence with R219W

ALX1 [18] = target: ALX1 (Homo sapiens, UniProt Q15699 118-204)
MSX2 = MSX2 (Homo sapiens, UniProt P35548 130-214, F161Y)
MSX2, sequence (P35548 130-214 F161Y): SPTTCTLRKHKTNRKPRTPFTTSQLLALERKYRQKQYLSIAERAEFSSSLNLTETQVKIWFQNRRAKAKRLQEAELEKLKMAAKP

ALX4 (Homo sapiens, UniProt Q9H161 200-286, Q225E), sequence (Q9H161 200-286 Q225E): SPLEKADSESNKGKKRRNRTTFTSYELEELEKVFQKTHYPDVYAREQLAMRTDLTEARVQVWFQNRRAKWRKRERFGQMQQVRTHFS
ALX3 (Homo sapiens, UniProt O95076 139-225, L168V), sequence (O95076 139-225 L168V): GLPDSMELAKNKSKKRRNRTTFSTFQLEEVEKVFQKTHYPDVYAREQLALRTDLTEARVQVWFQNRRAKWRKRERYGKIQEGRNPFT
ALX3 (Homo sapiens, UniProt O95076 139-225, N203Q), sequence (O95076 139-225 N203Q): as the sequence (O95076 139-225 L168V) above, with V30L, N65Q counted along it
PRRX1, sequence (P54821 80-166): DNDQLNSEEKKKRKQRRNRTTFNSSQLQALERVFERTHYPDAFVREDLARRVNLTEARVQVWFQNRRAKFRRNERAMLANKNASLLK
ALX3 (Homo sapiens, UniProt O95076 139-225, N203S), sequence (O95076 139-225 N203S): as the sequence (O95076 139-225 L168V) above, with V30L, N65S counted along it
ALX3 (Homo sapiens, UniProt O95076 139-225), sequence (O95076 139-225): as the sequence (O95076 139-225 L168V) above, with V30L counted along it
ALX4 (Homo sapiens, UniProt Q9H161 200-286), sequence (Q9H161 200-286): as the sequence (Q9H161 200-286 Q225E) above, with E26Q counted along it
ALX3 (Homo sapiens, UniProt O95076 139-225, L168Q), sequence (O95076 139-225 L168Q): as the sequence (O95076 139-225 L168V) above, with V30Q counted along it
ALX1 (Homo sapiens, UniProt Q15699 118-204, L144V), sequence (Q15699 118-204 L144V): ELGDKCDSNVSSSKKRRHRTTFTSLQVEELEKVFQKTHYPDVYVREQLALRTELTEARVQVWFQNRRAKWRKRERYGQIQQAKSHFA
ALX1 (Homo sapiens, UniProt Q15699 118-204), sequence (Q15699 118-204): as the sequence (Q15699 118-204 L144V) above, with V27L counted along it
ALX1 (Homo sapiens, UniProt Q15699 118-204, L144R), sequence (Q15699 118-204 L144R): as the sequence (Q15699 118-204 L144V) above, with V27R counted along it
CRX (Homo sapiens, UniProt O43186 26-111, R41L), sequence (O43186 26-111 R41L): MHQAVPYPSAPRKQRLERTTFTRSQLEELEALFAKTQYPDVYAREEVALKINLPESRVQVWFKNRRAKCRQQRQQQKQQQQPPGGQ
CRX (Homo sapiens, UniProt O43186 26-111), sequence (O43186 26-111): as the sequence (O43186 26-111 R41L) above, with L16R counted along it
CRX (Homo sapiens, UniProt O43186 26-111, E42D), sequence (O43186 26-111 E42D): as the sequence (O43186 26-111 R41L) above, with L16R, E17D counted along it

GACTGGCC
binding signal (ALX3 [1]): 7.82 upbm affinity estimate (log intensity, higher = more binding, comparable within an allelic series)
binding signal (ALX3 [2]): 7.84 upbm affinity estimate (log intensity, higher = more binding, comparable within an allelic series)
binding signal (ALX3 [3]): 7.72 upbm affinity estimate (log intensity, higher = more binding, comparable within an allelic series)
binding signal (ALX3 [4]): 7.77 upbm affinity estimate (log intensity, higher = more binding, comparable within an allelic series)
binding signal (ALX3 [5]): 7.91 upbm affinity estimate (log intensity, higher = more binding, comparable within an allelic series)

AACAATAC
binding signal (PRRX1): 10.9 upbm affinity estimate (log intensity, higher = more binding, comparable within an allelic series)

AATCATTA
binding signal (CRX [6]): 10.5 upbm affinity estimate (log intensity, higher = more binding, comparable within an allelic series)
binding signal (CRX [7]): 10.3 upbm affinity estimate (log intensity, higher = more binding, comparable within an allelic series)
binding signal (CRX [8]): 9.82 upbm affinity estimate (log intensity, higher = more binding, comparable within an allelic series)

TAAATTAA
binding signal (ALX4 [9]): 13.9 upbm affinity estimate (log intensity, higher = more binding, comparable within an allelic series)
binding signal (PAX4 [10]): 12.3 upbm affinity estimate (log intensity, higher = more binding, comparable within an allelic series)
binding signal (ALX4 [11]): 13.1 upbm affinity estimate (log intensity, higher = more binding, comparable within an allelic series)
binding signal (ALX1 [12]): 11.8 upbm affinity estimate (log intensity, higher = more binding, comparable within an allelic series)
binding signal (ALX3 [1]): 8.53 upbm affinity estimate (log intensity, higher = more binding, comparable within an allelic series)
binding signal (PAX4 [13]): 12 upbm affinity estimate (log intensity, higher = more binding, comparable within an allelic series)
binding signal (ALX1 [14]): 11.5 upbm affinity estimate (log intensity, higher = more binding, comparable within an allelic series)
binding signal (PAX4 [15]): 10.6 upbm affinity estimate (log intensity, higher = more binding, comparable within an allelic series)
binding signal (ALX3 [2]): 12.4 upbm affinity estimate (log intensity, higher = more binding, comparable within an allelic series)
binding signal (PAX4 [16]): 11 upbm affinity estimate (log intensity, higher = more binding, comparable within an allelic series)
binding signal (ALX3 [3]): 10.4 upbm affinity estimate (log intensity, higher = more binding, comparable within an allelic series)
binding signal (ALX3 [4]): 9.89 upbm affinity estimate (log intensity, higher = more binding, comparable within an allelic series)
binding signal (PAX4 [17]): 11 upbm affinity estimate (log intensity, higher = more binding, comparable within an allelic series)
binding signal (ALX1 [18]): 12.4 upbm affinity estimate (log intensity, higher = more binding, comparable within an allelic series)
binding signal (ALX3 [5]): 8.68 upbm affinity estimate (log intensity, higher = more binding, comparable within an allelic series)
binding signal (PRRX1): 13.4 upbm affinity estimate (log intensity, higher = more binding, comparable within an allelic series)

ACATTAAT
binding signal (PAX4 [15]): 10.5 upbm affinity estimate (log intensity, higher = more binding, comparable within an allelic series)

ATTATTAA
binding signal (ALX3 [1]): 8.56 upbm affinity estimate (log intensity, higher = more binding, comparable within an allelic series)
binding signal (PRRX1): 13.2 upbm affinity estimate (log intensity, higher = more binding, comparable within an allelic series)

GCGCAGCC
binding signal (ALX1 [12]): 6.42 upbm affinity estimate (log intensity, higher = more binding, comparable within an allelic series)
binding signal (ALX1 [14]): 6.45 upbm affinity estimate (log intensity, higher = more binding, comparable within an allelic series)
binding signal (ALX1 [18]): 6.41 upbm affinity estimate (log intensity, higher = more binding, comparable within an allelic series)

CCCCCTCG
binding signal (ALX4 [9]): 8.09 upbm affinity estimate (log intensity, higher = more binding, comparable within an allelic series)
binding signal (ALX4 [11]): 7.97 upbm affinity estimate (log intensity, higher = more binding, comparable within an allelic series)
binding signal (MSX2): 9.64 upbm affinity estimate (log intensity, higher = more binding, comparable within an allelic series)

ATCGATTA
binding signal (PAX4 [16]): 11 upbm affinity estimate (log intensity, higher = more binding, comparable within an allelic series)

CCTCATTA
binding signal (PRRX1): 13.2 upbm affinity estimate (log intensity, higher = more binding, comparable within an allelic series)

GACCAGGC
binding signal (PAX4 [10]): 9.45 upbm affinity estimate (log intensity, higher = more binding, comparable within an allelic series)
binding signal (PAX4 [13]): 9.45 upbm affinity estimate (log intensity, higher = more binding, comparable within an allelic series)
binding signal (PAX4 [15]): 9.26 upbm affinity estimate (log intensity, higher = more binding, comparable within an allelic series)
binding signal (PAX4 [16]): 9.29 upbm affinity estimate (log intensity, higher = more binding, comparable within an allelic series)
binding signal (PAX4 [17]): 9.37 upbm affinity estimate (log intensity, higher = more binding, comparable within an allelic series)

TATTAATA
binding signal (ALX3 [1]): 8.75 upbm affinity estimate (log intensity, higher = more binding, comparable within an allelic series)
binding signal (PAX4 [13]): 11.9 upbm affinity estimate (log intensity, higher = more binding, comparable within an allelic series)
binding signal (PAX4 [16]): 11.1 upbm affinity estimate (log intensity, higher = more binding, comparable within an allelic series)
binding signal (ALX3 [4]): 9.77 upbm affinity estimate (log intensity, higher = more binding, comparable within an allelic series)
binding signal (PAX4 [17]): 11.2 upbm affinity estimate (log intensity, higher = more binding, comparable within an allelic series)
binding signal (ALX3 [5]): 8.79 upbm affinity estimate (log intensity, higher = more binding, comparable within an allelic series)

ATTAATCG
binding signal (PAX4 [10]): 12.2 upbm affinity estimate (log intensity, higher = more binding, comparable within an allelic series)
binding signal (PAX4 [13]): 12 upbm affinity estimate (log intensity, higher = more binding, comparable within an allelic series)
binding signal (PAX4 [15]): 10.5 upbm affinity estimate (log intensity, higher = more binding, comparable within an allelic series)
binding signal (PAX4 [16]): 11.1 upbm affinity estimate (log intensity, higher = more binding, comparable within an allelic series)
binding signal (PAX4 [17]): 10.7 upbm affinity estimate (log intensity, higher = more binding, comparable within an allelic series)

AGTCATTA
binding signal (PRRX1): 12.7 upbm affinity estimate (log intensity, higher = more binding, comparable within an allelic series)

GGAGCTCC
binding signal (ALX4 [9]): 7.72 upbm affinity estimate (log intensity, higher = more binding, comparable within an allelic series)
binding signal (ALX4 [11]): 7.79 upbm affinity estimate (log intensity, higher = more binding, comparable within an allelic series)
binding signal (ALX3 [1]): 7.68 upbm affinity estimate (log intensity, higher = more binding, comparable within an allelic series)
binding signal (ALX3 [2]): 7.41 upbm affinity estimate (log intensity, higher = more binding, comparable within an allelic series)
binding signal (ALX3 [3]): 7.7 upbm affinity estimate (log intensity, higher = more binding, comparable within an allelic series)
binding signal (ALX3 [4]): 7.63 upbm affinity estimate (log intensity, higher = more binding, comparable within an allelic series)
binding signal (MSX2): 9.3 upbm affinity estimate (log intensity, higher = more binding, comparable within an allelic series)
binding signal (ALX3 [5]): 7.63 upbm affinity estimate (log intensity, higher = more binding, comparable within an allelic series)

GCCGCCGC
binding signal (MSX2): 9.42 upbm affinity estimate (log intensity, higher = more binding, comparable within an allelic series)

GGTCATTA
binding signal (MSX2): 12.5 upbm affinity estimate (log intensity, higher = more binding, comparable within an allelic series)

CGAGGCAC
binding signal (MSX2): 9.56 upbm affinity estimate (log intensity, higher = more binding, comparable within an allelic series)

— article PMC11006913
